From PubChem
Six1-Eya2 blk: blocks human Six1 binding to Eya2; AID 651725; activity change, % (test concentration not listed); AlphaScreen GST-Six1/His-Eya2 binding, biochemical; active compounds read low; 360,000 tested, 0.56% active
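Compounds are tested against tagged Six1 and Eya2 proteins bridged by glutathione donor and nickel acceptor beads; after a one-hour incubation at 37 °C without light, AlphaScreen emission is recorded.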
Akt phos inh: blocks phosphorylation of Akt; activity change, % for hits at 50 µM; Neuro2A IGF-stimulated pAkt S473 HTRF, 20 min; active compounds read low; 360,000 tested, 0.32% active; in the data active means activity change below about -80%; inconclusive means mostly about -51% to -80%
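Single-point screen (50 µM final compound) in Neuro2A cells stimulated 20 min with 6 nM IGF at 37 deg C. After lysis, Ser473-phosphorylated Akt read by HTRF (ex 330 nm, em 615/665 nm) as the 665/615 ratio.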
PI4K2A block: inhibitors of human PI4K2A; purified PI4K2A, ADP-Glo luminescence, 1 h; active compounds read low; activity change, negative = inhibition, % at 76.9 µM; 420,000 tested, 0.13% active; Q9BTU6; in the data active means activity change below about -50%; inconclusive means mostly about -30% to -49%;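 further: -100% = wells without enzyme as full effect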
Target sequence (Q9BTU6 whole entry, looked up): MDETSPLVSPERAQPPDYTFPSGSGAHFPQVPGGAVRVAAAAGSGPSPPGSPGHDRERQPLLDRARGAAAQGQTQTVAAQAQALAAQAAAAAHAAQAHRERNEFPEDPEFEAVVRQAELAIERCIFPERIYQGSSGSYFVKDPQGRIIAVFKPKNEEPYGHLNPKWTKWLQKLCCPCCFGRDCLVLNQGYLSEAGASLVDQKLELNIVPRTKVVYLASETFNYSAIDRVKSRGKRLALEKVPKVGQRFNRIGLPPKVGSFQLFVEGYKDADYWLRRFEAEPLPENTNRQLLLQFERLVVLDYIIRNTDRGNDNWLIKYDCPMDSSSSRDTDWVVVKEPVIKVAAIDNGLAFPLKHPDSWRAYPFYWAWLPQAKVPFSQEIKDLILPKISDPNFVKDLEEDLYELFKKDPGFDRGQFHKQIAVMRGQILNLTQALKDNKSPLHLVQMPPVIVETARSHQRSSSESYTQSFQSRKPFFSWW
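ADP-Glo luminescence measured ADP generated by PI4K2A enzyme (4 ug/mL before mixing) with 1.2 mM PI substrate (pre-mix) and 300 microM ATP (pre-mix). Tris pH7.5 buffer with MgCl2, Triton X-100; 1 h reaction at ambient temperature.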
PI5P4K alpha inh: PI5P4K alpha (human) kinase inhibition | 330,000 tested, 1.2% active | P48426 | AID 652105 | max response, % | PI5P4Kalpha enzyme, ADP-Glo luminescence, 60 min; active compounds read low; active means max response of -50% or lower; inconclusive means between -30% and -50%; inactive means -30% or higher; further: value at the top dose of about 77 µM
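Enzyme plus substrate dispensed, test compounds pinned in, then ATP (5 microM final) added. After 60 min at RT, ADP-Glo reagent 1 for 45 min and reagent 2 for 30 min preceded luminescence imaging.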
CtBP-E1A blk: inhibitors of CtBP/E1A interaction. AlphaScreen GST-E1A/His-CtBP binding, 1536-well; active compounds read low. activity change, % (test concentration not listed). 340,000 tested, 0.49% active
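In 5 uL wells, 23 nL compound meets equimolar GST-E1A and His-CtBP (5X stock 125 nM each) for 2 h, 37 °C. Beads (5X, 50 ug/mL) then 1 h, 37 °C, dark.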
ADP-Glo counter: interferes with ADP-Glo detection without enzyme present; shares compounds with PI5P4K alpha inh; ADP-Glo detection counter-screen, luciferase luminescence, no enzyme; Potency, µM (highest dose often 76.9 µM), inactives show top-dose activity change, negative = inhibition, usual class: inhibitors; 1,100 tested, under 10 active; active means well fitted curve in the direction sought with a large enough effect; inconclusive means small, poorly fitted or top-dose-only effect, or another doubt; inactive means no such curve, though single readings can be large or run the other way
* marks the source's active call; other numbers are inactive results; i = inactive; u = inconclusive; x = no result given. This is a sample that favours compounds with a hit; in the whole collection about 1.8% have one here. Unless noted, no stated cut-off is given here; in the data, active means activity change below about -65%; inconclusive means mostly about -30% to -63%; inactive means weaker than that. Unless noted, on the % scale 0 is the no-effect control and ±100 the full control effect.

SMILES	Six1-Eya2 blk	Akt phos inh	PI4K2A block	PI5P4K alpha inh	CtBP-E1A blk	ADP-Glo counter
O=C(O)c1ccc(C=C(c2nc3ccccc3s2)c2nc3ccccc3s2)cc1	3	i	0	11	3	x
CC(C)(Sc1cc(C(C)(C)C)c(O)c(C(C)(C)C)c1)Sc1cc(C(C)(C)C)c(O)c(C(C)(C)C)c1	-1	i	-1	21	6	x
Cc1nnc(-c2ccccc2)nc1N(C)C	-8	i	3	-68*	1	-2%
Cc1ccccc1NC(=S)Nc1cccc2cnccc12	7	i	-23	-16	-1	x
O=C(O)CCC(=O)N1CCC(n2nnc3cc(C(F)(F)F)ccc32)CC1	2	i	7	-24	7	2%
NC(c1csc(Nc2ccc(C(F)(F)F)cn2)n1)C1CCCCC1 (stereo unspecified)	-12	i	-2	21	-13	x
Cc1cc(C)cc(NC(=O)Cn2ncn3c(cc4ccccc43)c2=O)c1	0	i	1	x	1	x
NC(=S)c1cc2ccc(O)cc2oc1=O	-12	i	-21	-72*	5	-7%
NS(=O)(=O)c1ccc(CCNC(=O)c2ccc3nccnc3c2)cc1	u	i	-17	-68*	-22	1%
COc1ccccc1OCC(=O)Nc1ccc2c(c1)OCO2	-1	i	-5	-50*	1	0%
COc1ccc(C(=O)O)c(OC)n1	-1	i	2	0	-5	x
CSCCOC(=O)C1=C(C)Nc2ccc(C)cc2S1	-29	i	-2	-1	-22	x
COc1ccc(NC(=O)CSc2sc3c(O)cc(=O)[nH]c3c2C#N)c(OC)c1	-18	i	-18	-65*	-1	-8%
Cc1cc(NC(=O)CSc2sc3c(O)cc(=O)[nH]c3c2C#N)ccc1Br	-10	i	-5	-104*	-1	5%
COn1cnnc1-c1ccccc1	11	i	1	-8	7	x
CC(=O)c1cccc(NC(=S)NNC(=O)c2ccc(C)c([N+](=O)[O-])c2)c1	-13	i	-2	-6	0	x
Cc1cc(C)n(CC(=O)N/N=C/c2cc(Br)cc([N+](=O)[O-])c2O)n1	u	i	6	-6	x	x
COC(=O)CSc1nnc(C2COc3ccccc3O2)n1-c1ccccc1 (stereo unspecified)	1	i	1	x	13	x
CN(C)C(=O)c1ccc(NC(=O)COC(=O)C2=COCCO2)cc1	6	i	2	u	-1	2%
Cc1ccc(NC(=O)C(C)OC(=O)c2cc(=O)[nH]c3ccccc23)cc1S(=O)(=O)N1CCOCC1 (stereo unspecified)	-27	i	-18	-61*	-8	2%
Nn1c(SCC(=O)NC(=O)NCc2ccco2)nnc1-c1ccc(OC(F)F)cc1	-29	i	-13	-67*	-2	-6%
O=C(CSc1nc(-c2ccccc2)cc(=O)[nH]1)N1CCc2ccccc21	3	i	5	-50*	-2	-5%
O=C(Nc1nccs1)c1cc(-c2ccccc2)nc2ccccc12	-12	i	0	13	1	x
C/C(=N\NC(=O)c1cc(O)ccc1O)c1cccc(NC(=O)c2cccc(Cl)c2)c1	-21	i	-3	u	u	x
COc1ccc(C2=NOC(C(=O)NCc3ccccn3)C2)cc1OC (stereo unspecified)	3	i	-6	-53*	-1	3%
Clc1ccc(N=c2ssnc2Cl)cc1	7	i	12	x	15	x
CCOC(=O)/C=C/C(=O)OCC(=O)Nc1ccc(Cl)cc1Cl	5	i	15	-1	2	x
CCOC(=O)c1c(NC(=O)c2nc(SC(C)C)ncc2Cl)sc2c1CCCC2	x	x	7	x	x	x
O=C(Nc1nccs1)c1cc(-c2ccco2)nc2ccccc12	u	i	-28	-86*	u	-11%
